Assay results published in PubChem BioAssay (EPA / NIEHS).
Calls of active or inactive are those of the source. How the source made its calls: active means hit-call score of the fitted dose curve at least 0.9, where 1 is the maximum; inactive means score below 0.9.

experiment: ATG_TGFb_CIS: Attagene CIS-FACTORIAL HepG2 Assay for human Transforming Growth Factor (TGF) (AID 2282967); settings: HepG2 Attagene CIS TGFb reporter, mRNA transcription; actives raise or lower the signal
In short: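 Transient MRTU transfection of HepG2 (FuGene 6). Dose 24 h. TriZol RNA, oligo(dT) RT, PCR, 6-FAM primer extension, HpaI cut, CE. Bidirectional fit, DMSO = baseline.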

| SMILES | outcome | AC50 |
| --- | --- | --- |
| O=C1C(c2[nH]c3ccc(S(=O)(=O)O)cc3c2O)=Nc2ccc(S(=O)(=O)O)cc21 | inactive | – |
| COc1cc2ncnc(Nc3cccc(Cl)c3)c2cc1OC | inactive | – |
| O=Cc1ccc(Cl)c([N+](=O)[O-])c1 | inactive | – |
| CC(=O)[C@H]1CC[C@H]2[C@@H]3CC=C4C[C@@H](O)CC[C@]4(C)[C@H]3CC[C@]12C | inactive | – |
| O=S(=O)(O)c1ccc(O)c2ncccc12 | inactive | – |
| NCCCCCCN | inactive | – |
| OC[C@H]1O[C@H](O[C@]2(CCl)O[C@H](CCl)[C@@H](O)[C@@H]2O)[C@H](O)[C@@H](O)[C@H]1Cl | inactive | – |
| CCCCCC=CCC(=O)OC | inactive | – |
| CNCCCC12CCC(c3ccccc31)c1ccccc12 | inactive | – |
| C#C[C@]1(O)CC[C@H]2[C@@H]3CCC4=Cc5oncc5C[C@]4(C)[C@H]3CC[C@@]21C | inactive | – |
| CN1[C@@H]2CC(OC(=O)[C@H](CO)c3ccccc3)C[C@H]1[C@@H]1O[C@@H]12 (stereo partly specified) | inactive | – |
| CC(=O)/C=C/C1=C(C)CCCC1(C)C | inactive | – |
| Cc1ccc2n[nH]nc2c1 | inactive | – |
| CCCCCCCCC=O | inactive | – |
| CCCCNC(=O)NS(=O)(=O)c1ccc(N)cc1 | inactive | – |
| O=C(O)c1ccc(C(=O)O)cc1 | inactive | – |
| CC(C)(C#N)c1cc(Cn2cncn2)cc(C(C)(C)C#N)c1 | inactive | – |
| CC1(C)C(=O)N(Br)C(=O)N1Cl | inactive | – |
| CC(C)C[C@H]1C(=O)N2CCC[C@H]2[C@]2(O)O[C@](NC(=O)[C@@H]3C=C4c5cccc6[nH]c(Br)c(c56)C[C@H]4N(C)C3)(C(C)C)C(=O)N12 | inactive | – |

| SMILES | outcome | AC50 |
| --- | --- | --- |
| O=C(O)CN(CCN(CC(=O)O)CC(=O)O)CCN(CC(=O)O)CC(=O)O | inactive | – |
| CCN(CC)c1ccc(C(=C2C=CC(=[N+](CC)CC)C=C2)c2ccc(S(=O)(=O)O)cc2S(=O)(=O)[O-])cc1 | inactive | – |
| Clc1ccc(Cl)c(Cl)c1Cl | – | 19.8 µM (active) |
| CCCC/C=C\CCCCCCCCCC=O | inactive | – |
| OCCOCCOCCOCCO | inactive | – |
| N#Cc1ccccc1 | inactive | – |
| CCCOCC(C)O (stereo unspecified) | inactive | – |
| COc1ccc(Cl)cc1C | inactive | – |
| O=CCCc1ccccc1 | inactive | – |
| CC(C)OP(=O)(CP(=O)(OC(C)C)OC(C)C)OC(C)C | inactive | – |
| NC(N)=NC(=O)c1nc(Cl)c(N)nc1N | inactive | – |
| C=CC(=O)OCCn1c(=O)n(CCOC(=O)C=C)c(=O)n(CCOC(=O)C=C)c1=O | inactive | – |
| CC[C@]12CCCN3CCc4c(n(c5ccccc45)[C@@](O)(C(=O)OC)C1)[C@@H]32 | inactive | – |
| Nc1cc([N+](=O)[O-])ccc1Cl | inactive | – |
| CCCCCCCCCC=O | inactive | – |
| CC(C#N)(CCC(=O)O)N=NC(C)(C#N)CCC(=O)O (stereo unspecified) | inactive | – |
| CC(C)C(C)(C)C(C)(C)C(C)(C)S | inactive | – |
| C[C@]12CC[C@H]3[C@@H](CCC4=CC(=O)CC[C@@]43C)[C@@H]1CC[C@@H]2C(=O)CO | inactive | – |
| O=c1oc(=O)c2cc3c(=O)oc(=O)c3cc12 | inactive | – |

experiment: ATG_VDRE_CIS: Attagene CIS-FACTORIAL HepG2 Assay for human Vitamin D Receptor Element (VDRE) (AID 2282968); settings: HepG2 VDRE cis-reporter transcription, actives raise or lower the signal
In short: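 Steps: transfect HepG2 with multiple reporter transcription units; dose chemicals 24 h; isolate RNA; RT-PCR; label with 6-FAM primer extension; HpaI digest; capillary electrophoresis. Curves fitted both directions against DMSO.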

| SMILES | outcome | AC50 |
| --- | --- | --- |
| O=C1C(c2[nH]c3ccc(S(=O)(=O)O)cc3c2O)=Nc2ccc(S(=O)(=O)O)cc21 | inactive | – |
| COc1cc2ncnc(Nc3cccc(Cl)c3)c2cc1OC | – | 12.7 µM (active) |
| O=Cc1ccc(Cl)c([N+](=O)[O-])c1 | – | 100 µM (active) |
| CC(=O)[C@H]1CC[C@H]2[C@@H]3CC=C4C[C@@H](O)CC[C@]4(C)[C@H]3CC[C@]12C | – | 22.6 µM (active) |
| O=S(=O)(O)c1ccc(O)c2ncccc12 | inactive | – |
| NCCCCCCN | inactive | – |
| OC[C@H]1O[C@H](O[C@]2(CCl)O[C@H](CCl)[C@@H](O)[C@@H]2O)[C@H](O)[C@@H](O)[C@H]1Cl | inactive | – |
| CCCCCC=CCC(=O)OC | inactive | – |
| CNCCCC12CCC(c3ccccc31)c1ccccc12 | – | 15 µM (active) |
| C#C[C@]1(O)CC[C@H]2[C@@H]3CCC4=Cc5oncc5C[C@]4(C)[C@H]3CC[C@@]21C | – | 4.54 µM (active) |
| CN1[C@@H]2CC(OC(=O)[C@H](CO)c3ccccc3)C[C@H]1[C@@H]1O[C@@H]12 (stereo partly specified) | inactive | – |
| CC(=O)/C=C/C1=C(C)CCCC1(C)C | – | 3.58 µM (active) |
| Cc1ccc2n[nH]nc2c1 | inactive | – |
| CCCCCCCCC=O | inactive | – |
| CCCCNC(=O)NS(=O)(=O)c1ccc(N)cc1 | inactive | – |
| O=C(O)c1ccc(C(=O)O)cc1 | inactive | – |
| CC(C)(C#N)c1cc(Cn2cncn2)cc(C(C)(C)C#N)c1 | inactive | – |
| CC1(C)C(=O)N(Br)C(=O)N1Cl | inactive | – |
| CC(C)C[C@H]1C(=O)N2CCC[C@H]2[C@]2(O)O[C@](NC(=O)[C@@H]3C=C4c5cccc6[nH]c(Br)c(c56)C[C@H]4N(C)C3)(C(C)C)C(=O)N12 | – | 1.3 µM (active) |

| SMILES | outcome | AC50 |
| --- | --- | --- |
| O=C(O)CN(CCN(CC(=O)O)CC(=O)O)CCN(CC(=O)O)CC(=O)O | inactive | – |
| CCN(CC)c1ccc(C(=C2C=CC(=[N+](CC)CC)C=C2)c2ccc(S(=O)(=O)O)cc2S(=O)(=O)[O-])cc1 | inactive | – |
| Clc1ccc(Cl)c(Cl)c1Cl | inactive | – |
| CCCC/C=C\CCCCCCCCCC=O | inactive | – |
| OCCOCCOCCOCCO | inactive | – |
| N#Cc1ccccc1 | inactive | – |
| CCCOCC(C)O (stereo unspecified) | inactive | – |
| COc1ccc(Cl)cc1C | inactive | – |
| O=CCCc1ccccc1 | inactive | – |
| CC(C)OP(=O)(CP(=O)(OC(C)C)OC(C)C)OC(C)C | inactive | – |
| NC(N)=NC(=O)c1nc(Cl)c(N)nc1N | inactive | – |
| C=CC(=O)OCCn1c(=O)n(CCOC(=O)C=C)c(=O)n(CCOC(=O)C=C)c1=O | – | 4.16 µM (active) |
| CC[C@]12CCCN3CCc4c(n(c5ccccc45)[C@@](O)(C(=O)OC)C1)[C@@H]32 | inactive | – |
| Nc1cc([N+](=O)[O-])ccc1Cl | inactive | – |
| CCCCCCCCCC=O | inactive | – |
| CC(C#N)(CCC(=O)O)N=NC(C)(C#N)CCC(=O)O (stereo unspecified) | inactive | – |
| CC(C)C(C)(C)C(C)(C)C(C)(C)S | – | 6.65 µM (active) |
| C[C@]12CC[C@H]3[C@@H](CCC4=CC(=O)CC[C@@]43C)[C@@H]1CC[C@@H]2C(=O)CO | – | 5.34 µM (active) |
| O=c1oc(=O)c2cc3c(=O)oc(=O)c3cc12 | inactive | – |
